From PubChem BioAssay (Tox21)
Calls of active or inactive are those of the source. Where a call stands in place of a potency, no number is given. Unless noted, calls come from the whole dose curve; as a rule, active = well fitted curve in the direction sought with a large enough effect in the repeat runs; inconclusive = weak or mixed curves; inactive = no such curve, though single readings can be large; an effect the other way counts as inactive or inconclusive.

Assays:
[1] = tested on: thyroid hormone receptor (rat, GH3 cells); test: qHTS assay to identify small molecule agonists of the thyroid receptor (TR) signaling pathway (AID 743066; calls by dose curve)
[2] = qHTS assay to identify small molecule antagonists of the estrogen receptor alpha (ER-alpha) signaling pathway using the BG1 cell line - cell viability counter screen (AID 743081);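 note: compound given together with 17beta-estradiol as the ER stimulus; nearly all actives have a fitted effect of over 45% in size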; note: potency is the fitted concentration of half-maximal effect
Aromatase (Homo sapiens) = Aromatase (Homo sapiens) (UniProt P11511); test: qHTS assay to identify aromatase inhibitors (AID 743083); note: nearly all actives have a fitted effect of over 55% in size; note: potency is the fitted concentration of half-maximal effect
[3] = qHTS assay to identify aromatase inhibitors - cell viability counter screen (AID 743084);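 note: cells stimulated with testosterone during compound exposure; nearly all actives have a fitted effect of over 55% in size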; note: potency is the fitted concentration of half-maximal effect
[4] = molecular target: Aryl hydrocarbon receptor (Homo sapiens) (UniProt P35869); test: qHTS assay to identify small molecule that activate the aryl hydrocarbon receptor (AhR) signaling pathway (AID 743085); note: nearly all actives have a fitted effect of over 15% in size; note: potency is the fitted concentration of half-maximal effect
How it was run: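 Luminescence read-out: ONE-Glo reagent, 30 min at room temperature, in HG2L7.5c1 HepG2 reporter cells treated 24 h at 37C. Viability was measured beforehand by CellTiter-Fluor fluorescence after 30 min at 37C.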

[5] = qHTS assay to identify small molecule antagonists of the estrogen receptor alpha (ER-alpha) signaling pathway - cell viability counter screen (AID 743074; calls by dose curve; note: nearly all actives have a fitted effect of over 45% in size)
[6] = molecular target: Estrogen receptor (Homo sapiens) (UniProt P03372); test: qHTS assay to identify small molecule agonists of the estrogen receptor alpha (ER-alpha) signaling pathway (AID 743075; calls by dose curve; note: potency is the fitted concentration of half-maximal effect)
[7] = molecular target: Estrogen receptor (Homo sapiens) (UniProt P03372); test: qHTS assay to identify small molecule agonists of the estrogen receptor alpha (ER-alpha) signaling pathway using the BG1 cell line (AID 743079); note: nearly all actives have a fitted effect of over 20% in size; note: potency is the fitted concentration of half-maximal effect
[8] = qHTS assay to identify small molecule antagonists of the estrogen receptor alpha (ER-alpha) signaling pathway using the BG1 cell line (AID 743080; calls by dose curve;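 note: BG1 cells stimulated with 17beta-estradiol alongside compound; nearly all actives have a fitted effect of over 25% in size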; note: potency is the fitted concentration of half-maximal effect)
How it was run: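 BG1-Luc-4E2 cells (endogenous full-length ER-alpha, 4xERE luciferase) hormone-starved 5 days in charcoal-stripped FBS, plated 4,000/well for 24 h, then compound plus 17beta-estradiol for 21.5 h at 37 C; ONE-Glo luminescence read.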

[9] = molecular target: Estrogen receptor (Homo sapiens) (UniProt P03372); test: qHTS assay to identify small molecule antagonists of the estrogen receptor alpha (ER-alpha) signaling pathway (AID 743069; active = well fitted curve in the direction sought with a large enough effect in the signal ratio in the repeat runs, not every such curve was filed as active; inconclusive = weak or mixed curves, or effect the other way; inactive = no such curve, though single readings can be large or run the other way; the % refers to the signal ratio; note: potency is the fitted concentration of half-maximal effect)
How it was run: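 Fluorescence intensity from a beta-lactamase FRET substrate served as the read-out. Cells: HEK293 with stably integrated ER-alpha-UAS-bla reporter. Agonist 17beta-estradiol was co-added with compounds; incubation 18 hr at 37C, substrate 2 hr at room temperature.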

Chain of Estrogen receptor (Homo sapiens) (P03372 whole entry, looked up): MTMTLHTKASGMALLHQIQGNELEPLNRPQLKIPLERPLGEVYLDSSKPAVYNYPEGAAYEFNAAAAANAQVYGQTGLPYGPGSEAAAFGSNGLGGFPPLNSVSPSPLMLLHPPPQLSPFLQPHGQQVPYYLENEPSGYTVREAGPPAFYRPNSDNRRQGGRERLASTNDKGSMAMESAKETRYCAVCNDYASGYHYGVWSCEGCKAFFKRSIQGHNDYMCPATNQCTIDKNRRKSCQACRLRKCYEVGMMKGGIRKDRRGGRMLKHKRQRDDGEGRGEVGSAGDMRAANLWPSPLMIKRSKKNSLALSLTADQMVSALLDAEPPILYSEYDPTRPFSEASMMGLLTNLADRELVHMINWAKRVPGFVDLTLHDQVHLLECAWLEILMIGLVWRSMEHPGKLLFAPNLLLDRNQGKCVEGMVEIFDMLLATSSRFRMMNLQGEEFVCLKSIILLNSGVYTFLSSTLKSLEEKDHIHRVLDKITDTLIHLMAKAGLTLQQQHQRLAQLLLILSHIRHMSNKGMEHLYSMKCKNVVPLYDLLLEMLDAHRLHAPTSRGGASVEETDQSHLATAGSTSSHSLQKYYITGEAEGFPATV
Chain of Aromatase (Homo sapiens) (P11511 whole entry, looked up): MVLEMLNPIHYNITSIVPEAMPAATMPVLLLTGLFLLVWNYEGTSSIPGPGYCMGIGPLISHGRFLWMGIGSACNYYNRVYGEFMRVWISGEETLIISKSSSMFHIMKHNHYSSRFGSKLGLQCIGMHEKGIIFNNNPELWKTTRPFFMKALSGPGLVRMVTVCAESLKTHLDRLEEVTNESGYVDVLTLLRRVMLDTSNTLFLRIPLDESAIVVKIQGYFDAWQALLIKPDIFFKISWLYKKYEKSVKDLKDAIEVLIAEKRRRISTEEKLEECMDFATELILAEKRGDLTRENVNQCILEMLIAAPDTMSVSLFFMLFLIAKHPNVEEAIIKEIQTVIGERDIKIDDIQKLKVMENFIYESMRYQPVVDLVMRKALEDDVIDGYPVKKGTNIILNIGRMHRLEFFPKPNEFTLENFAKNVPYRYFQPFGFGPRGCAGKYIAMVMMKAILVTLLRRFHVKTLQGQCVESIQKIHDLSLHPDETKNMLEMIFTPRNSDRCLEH
Chain of Aryl hydrocarbon receptor (Homo sapiens) (P35869 whole entry, looked up): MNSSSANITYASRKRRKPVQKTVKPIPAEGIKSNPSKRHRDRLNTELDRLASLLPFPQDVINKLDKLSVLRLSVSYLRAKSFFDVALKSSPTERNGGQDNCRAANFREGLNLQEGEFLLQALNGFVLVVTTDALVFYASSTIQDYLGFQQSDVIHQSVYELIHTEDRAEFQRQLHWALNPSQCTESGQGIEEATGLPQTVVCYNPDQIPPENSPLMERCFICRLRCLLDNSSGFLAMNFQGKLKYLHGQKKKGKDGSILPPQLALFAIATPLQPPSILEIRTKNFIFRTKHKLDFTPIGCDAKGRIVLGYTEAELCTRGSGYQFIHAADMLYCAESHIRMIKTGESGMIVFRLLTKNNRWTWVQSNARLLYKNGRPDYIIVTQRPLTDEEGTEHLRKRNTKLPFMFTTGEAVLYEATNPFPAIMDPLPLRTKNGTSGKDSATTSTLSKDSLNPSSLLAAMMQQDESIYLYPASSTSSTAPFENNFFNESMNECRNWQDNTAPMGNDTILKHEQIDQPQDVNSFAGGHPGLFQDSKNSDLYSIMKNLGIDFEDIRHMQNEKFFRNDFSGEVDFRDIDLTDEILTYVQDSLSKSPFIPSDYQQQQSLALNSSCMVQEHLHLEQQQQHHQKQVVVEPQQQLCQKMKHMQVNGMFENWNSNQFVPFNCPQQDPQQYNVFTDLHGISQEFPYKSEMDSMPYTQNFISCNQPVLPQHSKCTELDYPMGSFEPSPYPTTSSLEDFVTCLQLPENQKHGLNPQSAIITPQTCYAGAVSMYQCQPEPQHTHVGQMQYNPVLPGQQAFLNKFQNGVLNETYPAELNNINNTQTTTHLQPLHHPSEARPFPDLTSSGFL

| SMILES | Potency [1] | Potency [2] | Potency (Aromatase (Homo sapiens)) | Potency [3] | Potency [4] | outcome [5] | Potency [6] | Potency [7] | Potency [8] | Potency [9] |
| --- | --- | --- | --- | --- | --- | --- | --- | --- | --- | --- |
| CCCCOc1ccc(CC(=O)NO)cc1 | inactive | inactive | inactive | inactive | inactive |  |  |  |  |  |
| CN(C)C/C=C(/c1ccc(Br)cc1)c1cccnc1 | inactive |  | inactive | inactive | inactive | inactive |  |  |  |  |
| C=CC(=O)OCCOC(=O)CCC(=O)O | inactive | inactive |  | 61.1 µM (active) | inactive | inactive |  |  |  |  |
| COc1ccc(C(C)=O)cc1 | inactive | inactive | inactive | inactive | inactive |  | inactive | 44.6 µM (active) | inactive |  |
| CCCCc1cc2ccccc2c(OCCN(C)C)n1 | inactive |  | inactive | inactive | inactive | inactive |  |  |  |  |
| CC(C)=CCCC(C)CC=O (stereo not drawn) | inactive | inactive |  | inactive | inactive | inactive |  |  |  |  |
| O=C=NC1CCC(CC2CCC(N=C=O)CC2)CC1 (stereo not drawn) | inactive |  | inactive | inactive | inactive | inactive |  |  |  |  |
| O=C(O)c1cccc(N(Cc2cccnc2)c2ccc(OC(F)F)c(OC(F)F)c2)c1 | inactive | inactive |  | inactive | inactive | inactive |  |  |  |  |
| CN(C(=O)CCCOc1ccc2[nH]c(=O)ccc2c1)C1CCCCC1 | inactive | inactive | inactive | inactive | inactive | inactive |  |  |  |  |
| Cc1cc(CC(=O)O)c(C)n1-c1ccc(Cl)cc1 | inactive | inactive | inactive | inactive | inactive | inactive |  |  |  |  |
| CC1(C)CCC(C)(C)c2cc(NC(=O)c3ccc(C(=O)O)cc3)ccc21 | inactive | inactive |  | inactive | inactive | inactive |  |  |  |  |
| Cc1occc1S |  | inactive | inactive | inactive | inactive | inactive | inactive | inactive | inactive | inactive |
| NC(N)=NN=C(/C=C/c1ccc([N+](=O)[O-])o1)/C=C/c1ccc([N+](=O)[O-])o1 |  | 23.7 µM (active) | 7.5 µM (active) | 5.31 µM (active) |  | inactive | 4.77 µM [activator] (active) |  |  |  |
| CCOc1nc2cccc(C(=O)O)c2n1Cc1ccc(-c2ccccc2-c2nn[nH]n2)cc1 |  | inactive | inactive | inactive | inactive | inactive | inactive | 0.0376 µM (active) | 2.66 µM (active) | 0.425 µM [inconclusive] (active) |
| CC1=CCC(C(C)C)C=C1 (stereo not drawn) |  | inactive | inactive | inactive | inactive | inactive | inactive | inactive | inactive | inactive |
| CNCC[C@@H](Oc1ccccc1C)c1ccccc1 |  | inactive | inactive | inactive | inactive | inactive | inactive | inactive | inactive | inactive |
| O=[N+]([O-])c1cccc(Cl)c1Cl |  | inactive | inactive |  |  | inactive | inactive | inactive | inactive | inactive |
| CN1CCC(=C2c3ccccc3CCc3sccc32)CC1 |  | inactive | inactive | inactive | inactive | inactive | inactive |  | inactive | inactive |
| C[Si](C)O[Si](C)(C)O[Si](C)(C)O[Si](C)C |  | inactive | inactive | inactive | inactive | inactive | inactive | inactive | inactive | inactive |
| CCN1CCC[C@H]1CNC(=O)c1c(OC)ccc(Br)c1OC |  | inactive | inactive | inactive | inactive | inactive | inactive | inactive | inactive | inactive |
| COCCO |  | inactive | inactive | inactive | inactive | inactive | inactive | inactive | inactive | inactive |
| CCCC(C)C |  | inactive | inactive |  | inactive | inactive | inactive | inactive | inactive | inactive |
| CC(C)NCC(O)c1cc(O)cc(O)c1 (stereo not drawn) |  | inactive | inactive | inactive | inactive | inactive |  |  | inactive |  |
| Cn1sccc1=O |  | inactive | inactive |  | inactive | inactive | inactive |  | inactive | inactive |
| CC(C(=O)O)c1ccc(C(=O)c2ccccc2)s1 (stereo not drawn) |  | inactive | inactive | inactive |  | inactive | inactive |  |  | inactive |

| SMILES | Potency [1] | Potency [2] | Potency (Aromatase (Homo sapiens)) | Potency [3] | Potency [4] | outcome [5] | Potency [6] | Potency [7] | Potency [8] | Potency [9] |
| --- | --- | --- | --- | --- | --- | --- | --- | --- | --- | --- |
| CC(C)(C)c1cc(O)c(C(C)(C)C)cc1O |  | inactive | 21.7 µM (active) |  | inactive | inactive | inactive |  |  | 43.6 µM [inconclusive] (active) |
| O=S1(=O)N=C(O)c2ccccc21 |  | inactive | inactive | inactive |  | inactive |  |  |  |  |
| CCCCCCOC(=O)CCC |  | inactive | inactive | inactive | inactive |  |  |  |  |  |
| CN(C)CCCNCCCN |  | inactive | inactive | inactive | inactive | inactive |  |  | inactive | inactive |
| CCOC(=O)[C@H](CCc1ccccc1)N[C@H]1CCc2ccccc2N(CC(=O)O)C1=O |  | inactive | 15 µM (active) |  | inactive | inactive |  |  |  |  |
| CCOc1ccc(NC(=O)CC(C)=O)cc1 |  | inactive | inactive | inactive |  | inactive |  |  |  |  |
| CCN(CC)C(C)CN1c2ccccc2Sc2ccccc21 (stereo not drawn) |  | inactive | inactive | inactive | inactive | inactive | inactive | inactive | inactive | inactive |
| CN1CCN(C2=Nc3ccccc3Sc3ccc(Cl)cc32)CC1 |  | inactive | inactive | inactive | inactive | inactive |  |  |  |  |
| COCCCCCCCCOCCC[Si](C)(O[Si](C)(C)C)O[Si](C)(C)C | inactive |  | 19.3 µM (active) | 30.6 µM (active) | inactive |  |  |  |  |  |
| CC(=O)O[C@H]1C[C@@H]2CC[C@@H]3[C@H](CC[C@@]4(C)[C@H]3C[C@H]([N+]3(C)CCCCC3)[C@@H]4OC(C)=O)[C@@]2(C)C[C@@H]1N1CCCCC1 |  | inactive | inactive | inactive | inactive | inactive | inactive | 33.5 µM (active) | inactive | inactive |
| O=C(CCN1CCN2CCCC2C1)N1c2ccccc2Sc2ccc(Cl)cc21 (stereo not drawn) |  |  | inactive | inactive | inactive | inactive | inactive | inactive | inactive | inactive |
| CC(O)C1CCCCC1 (stereo not drawn) | inactive | inactive | inactive | inactive | inactive |  |  |  |  |  |
| OCCC1CCCCN1 (stereo not drawn) |  | inactive | inactive | inactive | inactive | inactive | inactive | inactive | inactive | inactive |
| CN(C)CC[C@@H](c1ccc(Br)cc1)c1ccccn1 |  | inactive |  | inactive | inactive | inactive | inactive | inactive | inactive | inactive |
| C=CC(=O)OCC(C)OCC(C)OCC(C)OC(=O)C=C (stereo not drawn) |  | inactive | 43.3 µM (active) | 48.6 µM (active) | inactive | inactive | 61.7 µM [activator] (active) |  |  |  |
| CN(C)CC/C=C1\c2ccccc2COc2ccccc21 |  | inactive | inactive | inactive | inactive | inactive |  |  |  |  |
| Cc1ccc2c(ccc3ccccc32)c1 |  | inactive | inactive | inactive | inactive | inactive | inactive |  |  |  |
| CC(Cc1cccc(C(F)(F)F)c1)NCCOC(=O)c1ccccc1 (stereo not drawn) |  | inactive | 29.8 µM (active) |  | inactive | inactive |  |  |  |  |
| O=C(O)Cc1cc(I)c(Oc2ccc(O)c(I)c2)c(I)c1 |  | inactive | inactive | inactive | inactive | inactive |  |  |  |  |
| Cc1cc(O)ccc1N |  | inactive | 54.8 µM (active) | 54.8 µM (active) | 61.4 µM (active) | inactive | inactive | inactive |  | inactive |
| CCc1nn(C2CCCCC2)c2cc(C3(C#N)CCC(C(=O)O)CC3)ccc12 (stereo not drawn) |  | inactive | 38.6 µM (active) | 54.5 µM (active) | inactive | inactive |  | inactive | inactive | 13.8 µM [inconclusive] (active) |
| C#CCOC(=O)[C@@H](C)Oc1ccc(Oc2ncc(Cl)cc2F)cc1 |  | inactive | inactive | inactive | inactive | inactive | inactive | inactive | inactive |  |
| Cc1cccc(OCCOc2cccc(C)c2)c1 |  | inactive | inactive | inactive |  | inactive | inactive |  |  | inactive |
| CN1CCN(C2=Nc3cc(Cl)ccc3Nc3ccccc32)CC1 |  | inactive | inactive | inactive | inactive | inactive | inactive |  | inactive |  |
| CC(=O)/C(C)=C/C1C(C)=CCCC1(C)C (stereo not drawn) |  | inactive | inactive | inactive | inactive | inactive | inactive | inactive | inactive | inactive |
